Experimental data reported in PubChem BioAssay (NCATS).
Results filed as inconclusive are left out. Where a call stands in place of a potency, no number is given. Active and inactive are the calls of the source. The call rests on the fitted dose curve; in most records, active means well fitted curve in the direction sought with a large enough effect; inconclusive means small, poorly fitted or top-dose-only effect, or another doubt; inactive means no such curve, though single readings can be large; an effect the other way counts as inactive or inconclusive.

Experiments:
[1] = target: Aldehyde dehydrogenase, mitochondrial (Homo sapiens) (UniProt P05091); assay: qHTS for Inhibitors of the Aldehyde Dehydrogenase Family (ALDH2) Primary screen (AID 2061308); further: nearly all actives have a fitted effect of over 55% in size
[2] = target: Retinaldehyde dehydrogenase 3 (Homo sapiens) (UniProt P47895); assay: qHTS for Inhibitors of the Aldehyde Dehydrogenase Family (ALDH1A3) Primary screen (AID 2061315)

Compound | Potency [1] | Potency [2]
COC(=O)CC1(O)C(=O)Nc2ccccc21 (configuration not stated) | inactive | inactive
O=C(Nc1ccc(N2C(=O)[C@@H]3[C@H](C2=O)[C@@H]2C=C[C@H]3C2)c(Cl)c1)c1ccccn1 | inactive | inactive
COC(=O)C1C(c2ccc(O)cc2)C(C(=O)O)C1c1ccc(O)cc1 (configuration not stated) | inactive | inactive
CCOc1nc(NC(=O)Cc2cc(OC)ccc2OC)cc(N)c1C#N | inactive | inactive
C=CC1(C)CC2=CCC3C(C)(C(=O)O)CCCC3(C)C2CC1OC(C)=O (configuration not stated) | inactive | inactive
CC1(C)CCCC2(C)C=C(C(=O)O)C(O)CC12 (configuration not stated) | inactive | inactive
CC(=O)OC1C(O)C(C)=C(CCC(C)CC(=O)O)C2(C)CCCC(C)(C)C12 (configuration not stated) | inactive | inactive
CC1=C2CC(O)(C(C)(C)O)C(O[C@@H]3O[C@H](CO)[C@@H](O)[C@H](O)[C@H]3O)CC(C)C2CC1=O (some centres not stated) | inactive | inactive
O=C(Cc1ccccc1)OC[C@H]1O[C@H](O[C@H]2O[C@H](CO)[C@@H](O)[C@H](O)[C@H]2O)[C@H](O)[C@@H](O)[C@@H]1O | inactive | inactive
C=C1CC[C@@]2(OC1)O[C@H]1CC3[C@@H]4CC=C5C[C@@H](O)C[C@@H](O[C@@H]6OC[C@H](O)[C@H](O)[C@H]6O[C@@H]6O[C@@H](C)[C@H](O)[C@@H](O)[C@H]6O)[C@]5(C)C4CC[C@]3(C)[C@H]1[C@@H]2C (some centres not stated) | inactive | inactive
Cc1cc2nc(NCCCO)n(CC(=O)c3cc(C(C)(C)C)c(O)c(C(C)(C)C)c3)c2cc1C | inactive | inactive
CC(C)(O)C1CCC2(C)C3C(O)C4C(C13)C42CO (configuration not stated) | inactive | inactive
CC(=O)O[C@H]1CC2C(COC(=O)CC(C)C)=CO[C@@H](OC(=O)CC(C)C)C2[C@]12CO2 (some centres not stated) | inactive | inactive
O=C(/C=C/c1ccccc1)OC[C@]12O[C@H]1[C@@H](O)[C@@H]1C=CO[C@@H](O[C@@H]3O[C@H](CO)[C@@H](O)[C@H](O)[C@H]3O)[C@@H]12 | inactive | inactive
C[C@@H]1O[C@@H](OC[C@H]2O[C@@H](OCC3CCC4CC3C4(C)C)[C@H](O)[C@@H](O)[C@@H]2O)[C@H](O)[C@H](O)[C@H]1O (some centres not stated) | inactive | inactive
C[C@H]1O[C@@H](O[C@H]2CC[C@@]3(C)C(CC[C@]4(C)C3CC=C3C5CC(C)(C)CC[C@]5(C(=O)O)CC[C@]34C(=O)O)C2(C)C)[C@H](O)[C@@H](O)[C@@H]1O (some centres not stated) | inactive | inactive
C=C1C(OC(C)=O)CCC2(C)CC3(OC)OC(=O)C(C)=C3CC12 (configuration not stated) | inactive | inactive
Nc1nc(Nc2ccc(S(N)(=O)=O)cc2)n(C(=S)Nc2c(F)cccc2F)n1 | inactive | inactive
CC1=CCC2C(C)(CO)CCCC2(C)C1CC12OC1C(O)C(CO)=CC2O (configuration not stated) | inactive | inactive
C=C1C(=O)OC2/C=C(\CO)CC/C=C(\C=O)C(OC)C(OC(=O)C(C)CC)C12 (configuration not stated) | inactive | inactive
CC(O)CCc1ccc(O[C@@H]2O[C@H](CO)[C@@H](O)[C@H](O)[C@H]2O)cc1 (some centres not stated) | inactive | inactive
CC(C(O)/C=C/C(C)(C)O)C1CCC2(C)C3C(=O)C=C4C(CCC(O)C4(C)C)C3(C)CCC12C (configuration not stated) | inactive | inactive
CC1=C2C(=O)C=C(CO[C@@H]3O[C@H](CO)[C@@H](O)[C@H](O)[C@H]3O)[C@@H]2[C@H]2OC(=O)[C@H](C)[C@@H]2CC1 | inactive | inactive
C/C=C(\C)C(=O)OC[C@H]1O[C@@H](O[C@H]2[C@@H](O[C@H]3O[C@H](CO)[C@@H](O)[C@H](O)[C@H]3O[C@@H]3O[C@H](CO)[C@@H](O)[C@H](O)[C@H]3O)O[C@H](COC(=O)/C(C)=C/C)[C@@H](O)[C@@H]2O)[C@H](O)[C@@H](O)[C@@H]1O | inactive | inactive
C=C1C(=O)OC2C(OC(=O)C=C(C)C)C(C)=C3C(=O)C=C(C)C3C(O)C12 (configuration not stated) | inactive | inactive
CC(C)C1(O)NC(=O)C(CC2(O)c3ccccc3N3C(=O)C(C)(C)NC32)n2c1nc1ccccc1c2=O (configuration not stated) | inactive | inactive
